Potency data for eleven molecules are collected here from PubChem BioAssay (NCATS).

Inconclusive results are not listed. A call without a number means that no potency is given here. The source made the active and inactive calls. Calls come from the whole dose curve; as a rule, active = well fitted cell-killing curve with a large enough effect; inconclusive = small, poorly fitted or top-dose-only effect; inactive = flat fitted curve, though single readings scatter.
Potency is the fitted concentration of half-maximal effect.

The experiment can be described thus: qHTS of pediatric cancer cell lines to identify multiple opportunities for drug repurposing: Confirmatory screen for A673 cells (AID 1347110).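 Note: cells exposed to compound for 48 h before the viability read; nearly all actives have a fitted effect of over 65% in size.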 The settings on record: A673 Ewing sarcoma cell viability; series mostly up to 45.9 µM. In outline:
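Forty-eight-hour viability assay. Follow-up compounds ran at 11-point dilutions; positive control bortezomib at 2.3 uM final, neutral control DMSO.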
For the molecule `COc1cc2c(cc1OC)[C@@H]1Cc3ccc(OC)c(OC)c3CN1CC2`, the Potency entry was “inactive”.
As for `C[C@@H]1[C@H](O)[C@@H](C)C=CC=CC=CC=CC=CC=CC=C[C@H](O[C@@H]2O[C@H](C)[C@H](O)[C@H](N)[C@@H]2O)C[C@@H]2O[C@](O)(C[C@@H](O)C[C@@H](O)[C@H](O)CC[C@@H](O)C[C@@H](O)CC(=O)O[C@H]1C)C[C@H](O)[C@@H]2C(=O)O`, the Potency entry was “inactive”.
For `CNC(=O)[C@H](CC1=CN=C2C=CCC=C12)NC(=O)[C@@H](CC(=O)NO)CC(C)C`, the Potency was 14.7 µM (active).
Consider `CC[C@]1(O)C[C@H]2CN(CCC3=c4ccccc4=N[C]3[C@@](C(=O)OC)(c3cc4c(cc3OC)N(C)[C@H]3[C@@](O)(C(N)=O)[C@H](O)[C@]5(CC)C=CCN6CC[C@]43[C@@H]65)C2)C1`, for which the Potency is 0.0585 µM (active).
With `CCC(c1ccc(O)cc1)C(CC)c1ccc(O)cc1` (stereo unspecified), the Potency result is “inactive”.
To `CC(C)n1c(C=C[C@H](O)C[C@H](O)CC(=O)O)c(-c2ccc(F)cc2)c2ccccc21` belongs 4.65 µM (active); to `CC1CNc2c(cccc2S(=O)(=O)N[C@@H](CCCN=C(N)N)C(=O)N2CC[C@@H](C)C[C@@H]2C(=O)O)C1` (stereo partly specified), “inactive”; to `C[C@@]1(c2cc(-c3cncnc3)c(F)cc2F)CCSC(N)=N1`, “inactive”.
As for `CCOC(=O)[C@H](CCc1ccccc1)N[C@@H](C)C(=O)N1CCCC1C(=O)O` (stereo partly specified), the Potency was 4.14 µM (active).
In the case of `CC1=C(CC(=O)O)c2cc(F)ccc2C1=Cc1ccc(S(C)=O)cc1` (stereo unspecified), the Potency entry was “inactive”.
For the molecule `CSc1cccc(Nc2ncc3cc(-c4c(Cl)cccc4Cl)c(=O)n(C)c3n2)c1`, the Potency was 2.08 µM (active).
